# The panel holds about 83,000 compounds, 20% with a hit somewhere; the sample as a whole holds those more often.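 Each cell line was grown in a 96-well plate and treated with one concentration of compound for 48 hours. Values below 10 were considered active.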 A number with no mark means an inactive call. Calls of active or inactive are those of the source.
# System: NCI-H522 lung
# Test: NCI-60 one-dose screen, 48 h (100 = growth as untreated, 0 = no growth, -100 = all killed)
# Settings: 10 µM unless noted
row,Compound,growth
1,CCOC(=O)[C@H](CSSc1ncnc2cc[nH]c12)NC(=O)[C@@H](C)c1ccc2cc(OC)ccc2c1,11.3%
2,CC(C)C[C@H](NC(=O)Cn1ccc(NCc2ccccc2)cc1=O)B(O)O,-20.7% (active)
3,COc1ccc(C(=O)c2cc(OC)c(OC)c(OC)c2)cc1/C=C/C(=O)c1ccc(O)cc1,-79.3% (active)
4,Cc1cccc(NC(=O)c2sc3nc4c(cc3c2N)CCC4)c1C,-16.5% (active)
5,COc1cc(-c2cc(/C=C3\CCCCC3=O)[nH]n2)cc(OC)c1OC,76.9%
6,COc1cccc(C2CC(=O)Nc3c2c(C)nn3-c2nc3ccccc3[nH]2)c1OC (stereo not drawn),87.8%
7,CCNC(=O)C1CCCN1C(=O)C(CCCN=C(N)N)NC(=O)C(CC(C)C)NC(=O)C(CC(C)C)NC(=O)C(Cc1ccc(O)cc1)NC(=O)C(CO)NC(=O)C(Cc1c[nH]c2ccccc12)NC(=O)C(Cc1cnc[nH]1)NC(=O)C1CCC(=O)N1 (stereo not drawn),74.1%
8,COc1ccc(-c2nc3sccn3c2-c2ccnc(NCCCNS(=O)(=O)c3ccc(F)cc3)n2)cc1,-1.46% (active)
9,CCCCCC(=O)OCc1ccccc1,85.7%
10,CN(C)c1nc(N)c(N=O)c(N)n1,106%
11,COc1ccc(Cn2cc(COc3cc(/C=C/C(=O)c4cc(OC)c(OC)c(OC)c4)ccc3OC)nn2)cc1,41.6%
12,CCOC(=O)C(Cc1ccccc1)n1c(O)c(C=Nc2ccc(C(=O)OCCN(CC)CC)cc2)sc1=O (stereo not drawn),85.7%
13,COc1cc(Cn2c(SCC(=O)Nc3ccc(Cl)cc3)nc3ccccc3c2=O)cc(OC)c1OC,40.9%
14,Cc1ccc(S(=O)(=O)NCCCNc2nccc(-c3c(-c4ccccc4)nc4sccn34)n2)cc1,54.1%
15,Cc1cc(-c2ccccc2)c(C)n1Cc1ccc(Cl)cc1,37.5%
16,CN(C)c1ccc(C2CC(c3ccccc3)=NN2/C=C2\SC(=O)NC2=O)cc1 (stereo not drawn),90%
17,C=C1C(=O)O[C@H]2[C@H]1CC/C(COC(=O)NCCc1ccc(OC)cc1)=C\CC[C@@]1(C)O[C@@H]21,-64.6% (active)
18,O=C(CCCn1c(=O)c2sc3ccccc3c2n2nnc(-c3ccccc3)c12)NCCc1cnc[nH]1,-71.9% (active)
19,O=C1c2ccccc2C(=O)c2c1oc1oc3c(c(=O)c21)c(=O)n(-c1ccccc1)c1ccccc31,19.4%
20,COc1ccc(Cn2c(SC)nc(=O)n(Cc3ccc(Cl)cc3)c2=O)cc1,93.9%

row,Compound,growth
1,COc1cc(CNC(=O)CCSc2nc3ccccc3c(=O)n2Cc2cc(OC)c(OC)c(OC)c2)cc(OC)c1OC,10.2%
2,O=C(COc1ccccc1)N1N=C(c2ccc(Cl)cc2)CC1c1c[nH]c2ccccc12 (stereo not drawn),73.9%
3,CC(=O)n1cc([C@H]2CC[C@H](c3cn(C(C)=O)c4ccccc34)c3c2[nH]c2ccccc32)c2ccccc21,65.1%
4,CCN(CC)CCCC(C)N=c1cc(Nc2cc(=NC(C)CCCN(CC)CC)c3cc(OC)ccc3o2)oc2ccc(OC)cc12 (stereo not drawn),-78.6% (active)
5,CC1(C)OC2COC3(C(=O)O)OC(C)(C)OC3C2O1 (stereo not drawn),90.2%
6,Cc1ccc(Cn2c(-c3nonc3N)nc3ccccc32)cc1,66.4%
7,COc1cc2nc(N3CCC[C@@H](NC4=CC(=O)c5ccccc5C4=O)C3)nc(N)c2cc1OC,94.3%
8,O=C(Nc1ccc(Cl)cc1)c1cc(-c2ccc(F)cc2)c2sc(=O)[nH]c2n1,3.59% (active)
9,Cc1cc(C)c(S(=O)(=O)N2CCN(c3cc4c(cc3F)c(=O)c(C(=O)O)cn4C3CC3)CC2)c(C)c1,67.3%
10,O=C(CCCn1c2c(sc3ccccc32)c(=O)n2nnc(-c3ccccc3)c12)NCCc1cnc[nH]1,-95.8% (active)
11,COc1ccc2c(c1)NC(=O)CN2c1nc(NC2CC2)nc2ccccc12,-11.9% (active)
12,C=C1C(=O)O[C@H]2[C@H](O)[C@@H](C)CCC/C(C)=C/CC[C@@]3(C)O[C@@H]3C[C@@H]12,-17.3% (active)
13,COc1ccc(/C=C/C(=O)c2cc(OC)c(OC)c(OC)c2)cc1OCc1cn(Cc2ccc(F)cc2)nn1,26.4%
14,O=C(CCC(=O)OC1CCCC1)OC1CCCC1,79.8%
15,CCN(C(=O)c1cc2ncccc2[nH]1)[C@H]1CCC[C@@H](NCc2cccc(F)c2)C1,89.8%
16,CCCCCCCCCCCCCCCCC(Br)C(=O)O (stereo not drawn),80.4%
17,COc1cc2nc(Cl)nc(NCCO)c2cc1OC,100%
18,CCOC(=O)C1=C(CSC(=S)N(C2CCCCC2)C2CCCCC2)N(C)C(=O)NC1c1ccccc1 (stereo not drawn),58.1%
19,CC1=C(C#N)C(C)(C)C(C#N)=C(C)N1,104%

# System: A549/ATCC NSCLC
# Test: as above
# Settings: 10 µM unless noted
row,Compound,growth
1,CCOC(=O)[C@H](CSSc1ncnc2cc[nH]c12)NC(=O)[C@@H](C)c1ccc2cc(OC)ccc2c1,59.9%
2,CC(C)C[C@H](NC(=O)Cn1ccc(NCc2ccccc2)cc1=O)B(O)O,40.4%
3,COc1ccc(C(=O)c2cc(OC)c(OC)c(OC)c2)cc1/C=C/C(=O)c1ccc(O)cc1,68.9%
4,Cc1cccc(NC(=O)c2sc3nc4c(cc3c2N)CCC4)c1C,18.6%
5,COc1cc(-c2cc(/C=C3\CCCCC3=O)[nH]n2)cc(OC)c1OC,95.1%
6,COc1cccc(C2CC(=O)Nc3c2c(C)nn3-c2nc3ccccc3[nH]2)c1OC (stereo not drawn),34.4%
7,CCNC(=O)C1CCCN1C(=O)C(CCCN=C(N)N)NC(=O)C(CC(C)C)NC(=O)C(CC(C)C)NC(=O)C(Cc1ccc(O)cc1)NC(=O)C(CO)NC(=O)C(Cc1c[nH]c2ccccc12)NC(=O)C(Cc1cnc[nH]1)NC(=O)C1CCC(=O)N1 (stereo not drawn),81.6%
8,COc1ccc(-c2nc3sccn3c2-c2ccnc(NCCCNS(=O)(=O)c3ccc(F)cc3)n2)cc1,14%
9,CCCCCC(=O)OCc1ccccc1,106%
10,CN(C)c1nc(N)c(N=O)c(N)n1,109%
11,COc1ccc(Cn2cc(COc3cc(/C=C/C(=O)c4cc(OC)c(OC)c(OC)c4)ccc3OC)nn2)cc1,60.1%
12,CCOC(=O)C(Cc1ccccc1)n1c(O)c(C=Nc2ccc(C(=O)OCCN(CC)CC)cc2)sc1=O (stereo not drawn),74.4%
13,COc1cc(Cn2c(SCC(=O)Nc3ccc(Cl)cc3)nc3ccccc3c2=O)cc(OC)c1OC,64.9%
14,Cc1ccc(S(=O)(=O)NCCCNc2nccc(-c3c(-c4ccccc4)nc4sccn34)n2)cc1,58.4%
15,Cc1cc(-c2ccccc2)c(C)n1Cc1ccc(Cl)cc1,33.7%
16,CN(C)c1ccc(C2CC(c3ccccc3)=NN2/C=C2\SC(=O)NC2=O)cc1 (stereo not drawn),70.1%
17,C=C1C(=O)O[C@H]2[C@H]1CC/C(COC(=O)NCCc1ccc(OC)cc1)=C\CC[C@@]1(C)O[C@@H]21,64.1%
18,O=C(CCCn1c(=O)c2sc3ccccc3c2n2nnc(-c3ccccc3)c12)NCCc1cnc[nH]1,-45.7% (active)
19,O=C1c2ccccc2C(=O)c2c1oc1oc3c(c(=O)c21)c(=O)n(-c1ccccc1)c1ccccc31,37.7%
20,COc1ccc(Cn2c(SC)nc(=O)n(Cc3ccc(Cl)cc3)c2=O)cc1,87.9%

row,Compound,growth
1,COc1cc(CNC(=O)CCSc2nc3ccccc3c(=O)n2Cc2cc(OC)c(OC)c(OC)c2)cc(OC)c1OC,35%
2,O=C(COc1ccccc1)N1N=C(c2ccc(Cl)cc2)CC1c1c[nH]c2ccccc12 (stereo not drawn),58.4%
3,CC(=O)n1cc([C@H]2CC[C@H](c3cn(C(C)=O)c4ccccc34)c3c2[nH]c2ccccc32)c2ccccc21,70%
4,CCN(CC)CCCC(C)N=c1cc(Nc2cc(=NC(C)CCCN(CC)CC)c3cc(OC)ccc3o2)oc2ccc(OC)cc12 (stereo not drawn),-48.6% (active)
5,CC1(C)OC2COC3(C(=O)O)OC(C)(C)OC3C2O1 (stereo not drawn),95.5%
6,Cc1ccc(Cn2c(-c3nonc3N)nc3ccccc32)cc1,57.3%
7,COc1cc2nc(N3CCC[C@@H](NC4=CC(=O)c5ccccc5C4=O)C3)nc(N)c2cc1OC,-74.6% (active)
8,O=C(Nc1ccc(Cl)cc1)c1cc(-c2ccc(F)cc2)c2sc(=O)[nH]c2n1,12.2%
9,Cc1cc(C)c(S(=O)(=O)N2CCN(c3cc4c(cc3F)c(=O)c(C(=O)O)cn4C3CC3)CC2)c(C)c1,20.3%
10,O=C(CCCn1c2c(sc3ccccc32)c(=O)n2nnc(-c3ccccc3)c12)NCCc1cnc[nH]1,-75.3% (active)
11,COc1ccc2c(c1)NC(=O)CN2c1nc(NC2CC2)nc2ccccc12,20.8%
12,C=C1C(=O)O[C@H]2[C@H](O)[C@@H](C)CCC/C(C)=C/CC[C@@]3(C)O[C@@H]3C[C@@H]12,80.7%
13,COc1ccc(/C=C/C(=O)c2cc(OC)c(OC)c(OC)c2)cc1OCc1cn(Cc2ccc(F)cc2)nn1,29.7%
14,O=C(CCC(=O)OC1CCCC1)OC1CCCC1,91.4%
15,CCN(C(=O)c1cc2ncccc2[nH]1)[C@H]1CCC[C@@H](NCc2cccc(F)c2)C1,102%
16,CCCCCCCCCCCCCCCCC(Br)C(=O)O (stereo not drawn),103%
17,COc1cc2nc(Cl)nc(NCCO)c2cc1OC,97.7%
18,CCOC(=O)C1=C(CSC(=S)N(C2CCCCC2)C2CCCCC2)N(C)C(=O)NC1c1ccccc1 (stereo not drawn),47.2%
19,CC1=C(C#N)C(C)(C)C(C#N)=C(C)N1,101%

# Reference: PubChem BioAssay (NCI)
